# Source: PubChem
# SRC3 TRFRET art – counter-screen for PPARgamma SRC-3 recruitment agonists: TR-FRET artefact; TR-FRET ratio at 8 µM; actives 0.39% (n = 99,000); PPARgamma/SRC-3 format; stronger effect = higher value; in the data active = TR-FRET ratio above about 2000
# PPARg SRC2 recr – PPARgamma-driven SRC-2 recruitment agonism; P37231; PPARgamma LBD-SRC-2 recruitment, biochemical; activation, % at 8 µM; actives 0.34% (n = 200,000); AID 1032;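 also: 0% = vehicle and 100% = reference agonist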
# Target sequence (P37231 whole entry, looked up, the tested form may be a part): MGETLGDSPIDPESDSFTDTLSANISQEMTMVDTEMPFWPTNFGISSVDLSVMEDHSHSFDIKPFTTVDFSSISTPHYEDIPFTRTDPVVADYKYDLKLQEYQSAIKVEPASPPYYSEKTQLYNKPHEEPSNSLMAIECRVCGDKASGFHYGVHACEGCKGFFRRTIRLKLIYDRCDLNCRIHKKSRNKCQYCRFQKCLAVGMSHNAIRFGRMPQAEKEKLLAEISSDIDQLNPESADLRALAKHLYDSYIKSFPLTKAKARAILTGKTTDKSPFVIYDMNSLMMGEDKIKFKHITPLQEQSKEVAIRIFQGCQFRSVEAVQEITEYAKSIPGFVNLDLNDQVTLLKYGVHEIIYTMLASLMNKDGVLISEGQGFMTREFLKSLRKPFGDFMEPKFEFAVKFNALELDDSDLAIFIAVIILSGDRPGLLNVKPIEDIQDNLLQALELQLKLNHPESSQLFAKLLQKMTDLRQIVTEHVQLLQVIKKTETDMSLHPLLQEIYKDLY
# PPARg SRC-1 ag – PPARgamma-driven SRC-1 recruitment agonism | PPARgamma-SRC-1 coactivator recruitment biochemical assay | actives 0.41% (n = 200,000) | activation, % at 8 µM | AID 631 | P37231; in the data active = activation above about 19%;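 also: 0% = DMSO and 100% = reference agonist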
# SRC1 TRFRET art – flags TR-FRET format artefacts in PPARgamma SRC-1 recruitment agonist screen; TR-FRET detection artefact counter-screen, emission ratio; stronger effect = higher value; TR-FRET ratio at 8 µM; actives 0.34% (n = 99,000); AID 1051; in the data active = TR-FRET ratio above about 2300
# PPARg SRC3 recr – PPARgamma-driven SRC-3 recruitment agonism. P37231. biochemical PPARgamma/SRC-3 coactivator recruitment assay. activation, % at 8 µM. actives 0.26% (n = 200,000). AID 731; in the data active = activation above about 23%;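 also: 0% = DMSO and 100% = reference agonist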
# SRC2 TRFRET art – flags TR-FRET format artefacts in PPARgamma SRC-2 recruitment agonist screen; TR-FRET artefact counter-screen; stronger effect = higher value; TR-FRET ratio at 8 µM; actives 0.4% (n = 200,000); AID 1049; in the data active = TR-FRET ratio above about 2000
# PPARg SRC2 ag – confirmation of agonists of SRC-2 recruitment by human PPARgamma. shares compounds with PPARg SRC3 recr. biochemical SRC-2 recruitment by PPARgamma. activation, % at 8 µM. actives 52% (n = 790);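 also: 0% = vehicle alone and 100% = reference agonist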
# PPARg SRC1 conf – confirmation of agonists of SRC-1 recruitment by human PPARgamma; shares compounds with PPARg SRC3 recr; PPARgamma–SRC-1 coactivator recruitment biochemical assay; activation, % at 8 µM; actives 43% (n = 790); AID 1300; in the data active = activation above about 20%;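 also: 0% = vehicle wells and 100% = reference agonist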
# PPARg SRC3 ag – confirmation of agonists of SRC-3 recruitment by human PPARgamma; actives 29% (n = 790); AID 1301; shares compounds with PPARg SRC3 recr; activation, % at 8 µM; biochemical PPARgamma-SRC-3 coactivator recruitment, agonist mode; in the data active = activation above about 24%;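 also: 0% = vehicle wells and 100% = reference agonist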
# Numbers without * were called inactive; / = no result given. A selection: hits, their analogues and other compounds. The true share with any hit is near 0.84%. Rule as the data show it, unless noted: active = activation above about 22%; inactive = the rest.
SMILES,SRC3 TRFRET art,PPARg SRC2 recr,PPARg SRC-1 ag,SRC1 TRFRET art,PPARg SRC3 recr,SRC2 TRFRET art,PPARg SRC2 ag,PPARg SRC1 conf,PPARg SRC3 ag
NS(=O)(=O)c1ccc(CNC(=O)c2cc(-c3ccccn3)nc3ccc(Cl)cc23)cc1,3729*,64.1*,62.7*,3155*,54.3*,2879*,33.2*,27.0*,18.4
O=C(COc1ccc2ccccc2c1)NCCNC(=O)COc1ccc2ccccc2c1,/,39.1*,38.1*,/,46.9*,2532*,52.5*,47.8*,34.3*
COc1ccc(CC2(CO)CCN(Cc3ccc4nsnc4c3)CC2)cc1,1576,8.8,8.4,1894,1.1,1809,/,/,/
Cc1c(Cl)c(-c2n[nH]c(=S)n2-c2ccccc2)nn1C,2138*,23.7*,19.9,2260,16.8,2128*,25.0*,17.6,18.4
CCN=C1SC(CC(=O)NCc2ccccc2)C(=O)N1CC (stereo unspecified),1347,-4.3,-6.3,1628,0.0,1505,/,/,/
O=C1NC(=Nc2ccc(F)cc2)CS1,1524,-10.1,-7.3,1734,-3.2,1514,/,/,/
COc1ccc(-c2nc(NC(=O)C3=NN(c4cccc(C)c4)C(=O)CC3)sc2C)cc1,1511,2.2,7.3,1779,-0.1,1649,/,/,/
CC(Cc1n[nH]c(=S)o1)c1ccccc1 (stereo unspecified),1437,0.0,0.2,1951,-0.9,1603,/,/,/
COc1cccc(OCc2nc3c4cnn(-c5ccccc5)c4ncn3n2)c1,/,3.5,9.9,/,7.0,1589,/,/,/
S=c1[nH]nc(-c2ccccc2)o1,/,66.9*,56.2*,/,71.2*,2863*,51.7*,37.2*,35.2*
Cc1nnc(SCC(=O)Nc2ccc(S(=O)(=O)N3CCCC3)cc2)n1N,/,5.3,6.0,/,0.2,1640,/,/,/
O=C(CSc1ncnc2c1oc1ccccc12)Nc1cccc(F)c1,/,22.4*,25.3*,/,43.1*,1746,29.9*,24.4*,19.6
CCn1c(=O)cc(SCC(=O)Nc2ccc(C)cn2)c2ccccc21,3211*,32.4*,37.8*,2927*,25.0*,2341*,28.5*,17.3,19.3
COc1ccc(S(=O)(=O)N(C)C)cc1NCC(=O)Nc1cccc(C#N)c1,1394,0.4,5.2,1450,0.2,1518,/,/,/
CCCCCCCC(=O)N/N=C/c1cccnc1,/,5.5,20.3*,/,9.5,1642,4.7,2.8,6.4
O=C(C1=C(O)C(=O)N(CCc2ccccc2)C1c1ccncc1)c1cc2ccccc2o1 (stereo unspecified),2106*,24.6*,20.6*,2514*,10.4,2092*,26.2*,17.9,18.1
Fc1ccc2nc(Nc3nc4cc5c(cc4s3)OCO5)sc2c1,1305,4.2,-5.7,1631,-8.1,1428,/,/,/
CC(NC(=O)/C(=C\c1ccco1)NC(=O)c1ccccc1Br)C(=O)O (stereo unspecified),1595,1.0,2.5,1655,0.6,1666,/,/,/
S=c1[nH]nc(-c2ccc(Cl)cc2)n1-c1ccc2c(c1)OCCO2,1832,21.3,16.9,2170,12.7,1817,/,/,/
Cn1c(=O)[nH]c(=O)c2c1nc(N1CCCCCC1)n2CCOc1ccccc1,1606,4.4,-2.6,1794,-0.6,1443,/,/,/
CC(Sc1cnc2ccccc2n1)C(=O)O (stereo unspecified),/,26.0*,11.5,/,21.0,1899,6.1,-1.3,5.8
Cc1nnc(SC(C)C(=O)Nc2ccc(Cl)cn2)n1Cc1ccccc1 (stereo unspecified),1631,1.5,4.3,1869,-0.1,1728,/,/,/
COc1ccc(O)c(C(=O)c2cc(C#N)c(=O)n(Cc3ccccc3)c2)c1,1633,1.6,11.1,1656,5.5,1613,/,/,/
Cc1ccc(NC(=S)N2CCCC(O)C2)cc1 (stereo unspecified),1672,-0.9,3.5,2284,1.1,1501,/,/,/
COc1ccc(NC(=O)c2sc(=S)[nH]c2N)cc1,/,4.3,16.5,/,27.8*,1621,12.0,11.4,7.1
SMILES,SRC3 TRFRET art,PPARg SRC2 recr,PPARg SRC-1 ag,SRC1 TRFRET art,PPARg SRC3 recr,SRC2 TRFRET art,PPARg SRC2 ag,PPARg SRC1 conf,PPARg SRC3 ag
CC(=O)c1cc(NC(=O)c2cccc(C(F)(F)F)c2)c(=O)oc1/C=C/N(C)C,/,-4.1,5.7,/,-7.2,1377,/,/,/
Cn1c(SCC(=O)c2ccc3c(c2)Cc2ccccc2-3)nnc1-c1cccc(N)c1,1597,-6.5,-1.2,1664,4.3,1592,/,/,/
COc1ccc(C2C(C(=O)c3ccco3)=C(O)C(=O)N2c2nnc(C)s2)cc1 (stereo unspecified),2261*,17.6,25.4*,2503*,20.8,2089*,30.9*,25.0*,16.7
Cc1nc2ncccn2c1-c1csc(Nc2ccc(N(C)C)cc2)n1,1862,23.9*,15.9,2311,10.9,1937,15.2,8.9,7.1
Cc1cc(C)n(CC(=O)c2cccc(N)c2)n1,1523,5.2,-5.3,1676,5.0,1467,/,/,/
CCc1cc2c(=O)n(-c3ccccc3)c(=S)[nH]c2s1,/,37.3*,27.2*,/,40.6*,2026*,31.4*,25.4*,23.6
NS(=O)(=O)c1ccc(O)c(NC(=O)c2ccc([N+](=O)[O-])cc2)c1,1636,4.0,3.1,1934,6.0,1511,/,/,/
CCCCCCN1C=CC(=C/C=C(\C#N)C(=O)OCC)C=C1,/,20.0,20.7*,/,14.6,1710,6.7,4.0,3.8
O=C(Nc1ccc(-c2nc3ccc(NC(=O)c4cccs4)cc3[nH]2)cc1)c1cccs1,/,27.4*,20.7*,/,11.6,1552,10.7,1.4,4.6
Cc1cc(C)cc(CSCC(=O)N/N=C/c2ccc(OCC(=O)NCc3ccco3)cc2)c1,/,10.5,7.5,/,25.4*,1568,1.9,0.2,0.6
Cc1ccc(NC(=S)N(Cc2ccc(Br)cc2)Cc2ccc(C(=O)O)cc2)cc1C,1609,15.8,13.1,1985,5.3,1891,/,/,/
CCc1ccc(CN(C)C(=O)CCc2nnc(COc3ccccc3)o2)cc1,1876,9.5,9.3,1944,7.8,1738,/,/,/
Cc1ccc(NS(=O)(=O)c2cc(C(=O)NCCSc3ccc(C)cc3)ccc2C)cc1,/,21.4,19.5*,/,10.2,1621,8.7,13.9,16.7
CCSc1nnc(-c2ccccc2SC)o1,1975,19.3,20.5*,2385*,11.3,2020*,27.5*,19.6*,17.6
COC(=O)c1ccc2nc(Nc3nc4ccc(F)cc4s3)sc2c1,1850,16.1,22.8*,2480*,4.4,1817,-4.3,-2.4,-2.6
Cc1ccc(-n2c(-c3ccccc3)n[nH]c2=S)cc1,/,35.5*,19.6*,/,27.2*,2299*,35.4*,27.5*,25.7*
COc1ccccc1C1C(C(=O)c2cc3ccccc3o2)=C(O)C(=O)N1CCN(C)C (stereo unspecified),/,16.9,19.8*,/,25.0,1988*,14.1,13.0,9.2
Cc1onc(-c2ccccc2Cl)c1C(=O)Nc1nnc(-c2ccc(Cl)cc2Cl)s1,/,17.9,22.7*,/,15.1,1847,31.0*,22.8*,19.9
